Screening results as filed in PubChem.
Hits are enriched below; roughly 3.1% of the tested compounds scored in any of these assays.
Beta apoptosis – inhibitors of cytokine-induced beta cell apoptosis, primary screen, luminescence; protection from apoptosis, % (test concentration not listed); AID 435005, 2010; INS-1E cytokine-induced death, ATP luminescence, 48 h; percent of positive-control rescue, neutral wells zero; actives 0.8% (n = 300,000);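 active means Every replicate reaches about 75%, or at least half do and their mean reaches it too, limit read from the data; inconclusive means At least half of replicates reach the limit but their mean does not; inactive means Under half of replicates reach the limit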;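 further: higher means more ATP so stronger rescue from cytokine killing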
SKKanGAS inh – S. pyogenes SKKanGAS growth inhibitors in kanamycin, primary screen, streptokinase expression inhibitor project, SKKanGAS strain, BacTiter-Glo luminescence; 6 h; inhibition, % at 7.5 µM; actives 1.3% (n = 300,000); AID 1662, 2009;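 active means mean replicate score, as percent of positive control median, at least 50; inconclusive means mean below 50 but one replicate at or above 50; inactive means mean and every replicate below 50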;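 further: strain carries kanamycin resistance gene driven by streptokinase promoter and grows in 40 µg/ml kanamycin; loss of luminescence reflects streptokinase promoter inhibition or plain growth inhibition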
CSC inhib – cancer stem cell viability inhibitors, primary screen, luminescence; cancer stem cell-like cells viability; actives 1.1% (n = 300,000); AID 2717, 2010; inhibition, % at 7.5 µM; in the data active means inhibition above about 75%; inconclusive means no clear call, values can overlap the other calls; tested in HMLE shEcad cells
PP5 inh – PP5 phosphatase inhibitors, primary screen, biochemical, fluorescence; Serine/threonine-protein phosphatase 5 (Homo sapiens), P53041; purified PP5c, OMFP substrate fluorescence; inhibition, % at 6.7 µM; actives 0.18% (n = 320,000); AID 1987, 2009;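 active means inhibition above the campaign's mean inhibition across all tested compounds plus 3 SD, cut at about 9.5% in these data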
Target sequence (P53041 whole entry, looked up): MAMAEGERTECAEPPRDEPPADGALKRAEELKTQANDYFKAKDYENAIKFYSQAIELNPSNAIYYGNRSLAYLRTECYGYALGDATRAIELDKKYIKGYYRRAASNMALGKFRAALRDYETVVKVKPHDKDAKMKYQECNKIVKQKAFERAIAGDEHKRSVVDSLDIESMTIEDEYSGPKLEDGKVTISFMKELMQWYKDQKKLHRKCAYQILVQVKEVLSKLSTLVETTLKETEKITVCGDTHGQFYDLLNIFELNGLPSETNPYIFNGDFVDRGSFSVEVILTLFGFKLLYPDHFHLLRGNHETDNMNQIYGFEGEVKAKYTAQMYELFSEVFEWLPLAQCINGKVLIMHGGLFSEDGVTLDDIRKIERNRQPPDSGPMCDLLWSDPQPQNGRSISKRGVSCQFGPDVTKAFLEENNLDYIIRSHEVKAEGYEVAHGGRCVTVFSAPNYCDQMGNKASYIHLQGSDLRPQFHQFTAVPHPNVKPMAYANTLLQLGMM
PP1 counter – PP1-alpha phosphatase inhibitors, primary screen, counter-screen for PP5 inhibitor project, biochemical, fluorescence, OMFP substrate, single point. actives 0.9% (n = 320,000). Serine/threonine-protein phosphatase PP1-alpha catalytic subunit (Homo sapiens), P62136. inhibition, % at 6.7 µM. purified PP1alpha;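 active means inhibition above the mean inhibition of all tested compounds plus 3 SD, computed separately for each screening campaign, cut at about 15% in these data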
Each line names hits and unclear results; the compound was inactive in the other large screens.

O=C(CNC(=O)c1ccccc1O)N/N=C/c1cc(Br)ccc1OC(=O)/C=C/c1ccco1	Beta apoptosis 89
O=C(CCSc1ccc(Cl)c(Cl)c1)NC12CC3CC(CC(C3)C1)C2	SKKanGAS inh 65
Cc1ccc(-c2cc(C(=O)Nc3c(C)n(C)n(-c4ccccc4)c3=O)[nH]n2)c(O)c1C	none
Cc1ccc2c(c1)C(c1ccc(F)cc1)N(C(=O)c1ccccc1Br)CC(=O)N2 (stereo not given)	none
Cc1ccc(CN=C(N)Nc2nc(C)cc(C)n2)cc1	none
COc1ccc(S(=O)(=O)N2CC(O)C[C@H]2C(=O)OCC(=O)N2CCCCCC2)cc1 (stereo not given in full)	none
CSCC[C@H](NC(=O)Nc1ccc(OC(F)(F)F)cc1)C(=O)O	none
COc1ccccc1C1CCN(C(=O)c2cccc([N+](=O)[O-])c2)CC1	none
CC(=O)c1cccc(NC(=O)N2CCCC2C(=O)Nc2ccc3c(c2)OCO3)c1 (stereo not given)	none
COc1ccc(S(=O)(=O)N2CCCC(C(=O)NCc3ccco3)C2)cc1OC (stereo not given)	none
COc1ccc(S(=O)(=O)N(C(C)=O)c2ccc(OC(C)=O)c3ccccc23)cc1[N+](=O)[O-]	Beta apoptosis 106
COc1ccc(-c2nc(Cn3c(SCc4ccc(C)cc4)nc4ccncc43)c(C)o2)cc1OC	none
N#C/C(=C\c1cc2ccccc2nc1N1CCCCC1)C(N)=O	none (no result: SKKanGAS inh)
COc1ccc(-c2ccc(-c3noc(-c4ccco4)n3)c(OC)n2)cc1	PP1 counter 16
COc1ccc(C2C(Oc3ccccc3)C(=O)N2c2cc(C)ccc2C)cc1OC (stereo not given)	none
CC(=O)NC(c1ccco1)c1ccc2cccnc2c1O (stereo not given)	Beta apoptosis 90
S=C(NCCCN1CCOCC1)N1CCN(c2nc(-c3ccc(Cl)cc3)cs2)CC1	Beta apoptosis 85, CSC inhib 104
Cc1ccc(C(=O)NC2c3ccccc3-c3ccccc32)cc1	CSC inhib 82
O=[N+]([O-])c1ccc(N2N=C(c3ccccc3)CC2c2ccccc2O)cc1 (stereo not given)	SKKanGAS inh 98, CSC inhib 102 (no result: PP5 inh, PP1 counter)
Cc1nc(C)c(C(=O)N/N=C/c2c[nH]c3ccccc23)s1	none
Cc1ccc(C(=O)N2CCN(C)CC2)cc1S(=O)(=O)N1CCCCCC1	none
CCC(C)[C@H](NC(=O)C1CC(=O)N(c2ccc3c(c2)OCO3)C1)C(=O)NC1CCCCC1 (stereo not given in full)	none
COc1ccc(-c2csc(Nc3ccc(S(=O)(=O)Nc4cc(C)on4)cc3)n2)cc1C	SKKanGAS inh 68 (no result: Beta apoptosis)
Cc1ccc(C(=O)COC(=O)c2cc(Cl)nc3ccccc23)cc1C	none
COc1ccc(CN2CC(C(=O)NCCCN3CCCCC3)CC2=O)cc1 (stereo not given)	none
COc1ccccc1N1CCN(C(=O)C2CCN(S(=O)(=O)c3ccc4c(c3)CC(C)N4C(=O)C3CC3)CC2)CC1 (stereo not given)	none
O=C(NC1CCCCC1)N1CCN(Cc2ccco2)CC1	none
Cc1ccccc1Nc1nc(N)nc(CSc2n[nH]c(N)n2)n1	none
O=C(Nc1cc(Cl)ccc1O)c1cc2n(n1)C(C(F)(F)F)CC(c1ccc3c(c1)OCO3)N2 (stereo not given)	SKKanGAS inh 101
CSCc1nnc(NC(=O)c2ccc(S(=O)(=O)N(C)C)cc2)o1	none
Cc1cccc(-n2cc(CN(C)Cc3nccn3C)c(-c3cccc(F)c3)n2)c1	CSC inhib 103
O=C(COC(=O)c1ccc(Br)cc1)NCc1ccccc1	none
OCc1ccccc1OCCCOc1cccc2cccnc12	none
Cc1ccc(S(=O)(=O)NCCC(=O)Nc2ccc(C)cc2C(=O)c2ccccc2)cc1	none
COc1cccc(-c2nc(N3CCC(C)CC3)c3ccccc3n2)c1O	none
CCOC(=O)C1=C(O)/C(=C/c2cn(CC(=O)NCC3CCCO3)c3ccccc23)SC1=Nc1ccc(C)cc1 (stereo not given)	CSC inhib 76 (no result: SKKanGAS inh)
COc1ccc(N2CCN(C(=O)c3ccc4c(c3)NC(=O)C(CSCc3ccc(C)cc3)N4)CC2)cc1 (stereo not given)	PP1 counter 19 (no result: CSC inhib)
CCN(c1ccccc1)S(=O)(=O)c1ccc(C(=O)NC2CCN(Cc3ccccc3)CC2)cc1	Beta apoptosis 84 (no result: SKKanGAS inh, PP5 inh, PP1 counter)
COc1ccccc1N(CC(=O)Nc1cccc(C(F)(F)F)c1)S(C)(=O)=O	SKKanGAS inh inconclusive (no result: Beta apoptosis)
Nc1c(C(=O)c2ccc(Cl)cc2)sc2c1c(=O)[nH]c(=O)n2-c1ccccc1	PP1 counter 16
O=S(=O)(Nc1ccc(O)c2ccccc12)c1cccs1	none (no result: CSC inhib)
Cc1cc(C)c(S(=O)(=O)/N=C2\C=C(Nc3ccc(C(=O)O)cc3)C(=O)c3ccccc32)c(C)c1	Beta apoptosis 113, SKKanGAS inh 112 (no result: CSC inhib)
Cc1ccc(Cl)cc1NC(=O)[C@@H]1CCC(=O)N1C1OC(=O)c2ccccc21 (stereo not given in full)	none
Cc1cc(C)c2nc(SCCc3ccccc3)nc(C)c2c1	SKKanGAS inh 71
S=C(Nc1ccc(Nc2ccccc2)cc1)Nc1ccccn1	Beta apoptosis 86, SKKanGAS inh 66
CCOc1cc(/C=C2\NC(=O)NC2=O)ccc1OC(C)C(=O)O (stereo not given)	none
CC(=O)N(c1ccccc1Cl)S(=O)(=O)c1ccc(Cl)cc1	none
CCc1c(C)nc2ncnn2c1NCCc1ccc(OC)cc1	Beta apoptosis 97
COCCN1C(=O)/C(=C/c2ccc(OCc3ccc(C(=O)O)cc3)c(OC)c2)SC1=Nc1ccccc1	SKKanGAS inh 91 (no result: Beta apoptosis)
COc1ccc(NC(=O)c2cccc(-c3ccc(O)cc3)c2)cn1	SKKanGAS inh 53, CSC inhib 86
O=C(Nc1cccc(-c2csc(-c3ccccc3)n2)c1)c1cccs1	CSC inhib 192
O=C(N/N=C/c1ccccc1O)c1ccncc1	none
COc1ccc(CN2C(=O)c3ccccc3C2OC)cc1 (stereo not given)	none
COc1ccc(C2=Nn3c(nnc3-c3ccccn3)SC2)cc1	none
C[C@@H]1CC[C@H]2C(=O)N3[C@@H](CC[C@@H](C)[C@@H]3c3ccc(Br)cc3)C(=O)N2[C@H]1c1ccc(Br)cc1	CSC inhib 78.7
O=S1(=O)N=C(Nc2ccc(N3CCOCC3)c(Cl)c2)c2ccccc21	SKKanGAS inh 50
Cc1ccsc1/C=N\NC(=O)c1n[nH]c2c1CCC2	CSC inhib 130
COC(=O)c1cc(=O)n(Cc2ccco2)c(=Nc2ccc(F)c(Cl)c2)s1	CSC inhib 94
